# Data: PubChem BioAssay AID686978 (National Center for Advancing Translational Sciences (NCATS), 2013)
# The whole screen tested about 420,000 compounds, of which about 64,000 (15%) were called active. Not shown: some 27% with an inconclusive outcome. Only a sample is shown. Values without a mark were called inactive. Calls follow the shape of the dose curve; as a rule, active = well fitted inhibition curve with a large enough effect; inconclusive = small, poorly fitted or top-dose-only effect; inactive = flat fitted curve, though single readings scatter.
# Assay: qHTS for Inhibitors of human tyrosyl-DNA phosphodiesterase 1 (TDP1): qHTS in cells in absence of CPT; also: nearly all actives have a fitted effect of over 55% in size
# Conditions: DT40 Tdp1-/- hTDP1 cells, no CPT, ATP luminescence, 48 h; activity change, negative = growth inhibition: at 46.2 µM (top of the series)
# Summary of the method: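 Camptothecin absent (DMSO only). Human TDP1-complemented DT40 knockout cells, 400 cells/well, 37 °C for minimum 48 hr; ATP measured via CellTiter-Glo, 30 min dark incubation, luminescence.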
# % is scaled to controls: 0 for no effect and ±100 for the full control effect; potency is read from the fitted curve at half-maximal effect.
SMILES,"activity change, negative = growth inhibition [%]",Potency
O=C(NC(=S)N1CCN(Cc2ccccc2)CC1)c1ccccc1,-11.6,
CN=c1scc(-c2cc(OC)ccc2OC)n1/N=C/c1c(C)[nH]c2ccccc12,,16.4 µM (active)
CCCCn1c(SCC(=O)NCC2CCCO2)nc2ccc(N3CCOCC3)cc2c1=O (stereo not drawn),-12.7,
O=C1CCCC(O)=C1N=Nc1ccc(S(=O)(=O)N2CCOCC2)cc1,7.54,
O=C(CCc1ccccc1)Nc1nn[nH]n1,-2.74,
Cc1cc2ncn(CCCCOc3ccccc3)c2cc1C,,14.6 µM (active)
COc1cccc(N2CC(NC(=O)/C=C\c3ccccc3)CC2=O)c1 (stereo not drawn),-25.4,
COc1ccc(C(=O)CSc2nc(C)cc(C)n2)cc1[N+](=O)[O-],-27.1,
O=C(CCC(=O)OCc1cccc(C(=O)Oc2ccccc2)c1)Nc1cccc2ccccc12,-21.2,
CCOC(=O)C1CCc2nc3ccccc3c(=O)n21 (stereo not drawn),-7,
CC(C)C(c1nnnn1C1CCCC1)N1CCN(c2ccccc2F)CC1 (stereo not drawn),,18.4 µM (active)
COc1ccc(-c2csc3ncnc(Oc4ccc5c(C)cc(=O)oc5c4)c23)cc1,-28.1,
CN(C(=O)COC(=O)c1cc(=O)[nH]c2ccccc12)C1CCCCC1,-24.9,
CN1CCN(C(=O)C2=C[C@H](c3ccc4c(c3)OCO4)C[C@H](OCc3ccc(CO)cc3)O2)CC1,-15.1,
O=C(COC(=O)c1ccc(F)cc1)Nc1nc2ccc([N+](=O)[O-])cc2s1,-18.2,
COC(=O)c1nc(NC(=O)c2ccc(F)cc2)n[nH]1,-20.9,
Cn1c(=O)[nH]c(=O)c2c1nc(Br)n2CCCCSc1nc2ccccc2o1,,18.4 µM (active)
CCC(=O)N1CCc2cc(S(=O)(=O)CCC(=O)N3CCN(c4ccccc4F)CC3)ccc21,-0.867,
O=C(COC(=O)/C=C/c1cccc(Cl)c1)NCc1cccs1,,inactive
CCCCn1c(=O)c(C(C)=O)c(O)c2ccccc21,-5.9,
CCc1nnc(NC(=O)CSc2nnnn2-c2cccc(C(C)=O)c2)s1,-26,
Cc1cc(/C=C2/SC(=O)N(CC(=O)N3CCCC3)C2=O)c(C)n1C,-8.02,
CSCCC(NC(=O)c1ccco1)C(=O)OCC(=O)Nc1ncc(Cl)c(C)c1Cl (stereo not drawn),-20,
Cc1ccc2nc(CNC(=O)c3ccccc3)[nH]c2c1,-0.575,
O=C(CN1CCOCC1)Nc1c(-c2ccccc2)c2cc(Br)ccc2[nH]c1=O,-15.2,
CNc1cncc(-c2cccc(C(=O)N3CCOCC3)c2)n1,0.0506,

SMILES,"activity change, negative = growth inhibition [%]",Potency
O=S(=O)(c1ccc(Br)cc1)c1nnn2c1nc(NC1CCCCCC1)c1sccc12,-5.37,
COC(=O)c1oc2ccc(Br)cc2c1NC(C)=O,-24.5,
COCCNC(=O)C(OC(=O)c1cccs1)c1ccc(F)cc1 (stereo not drawn),-11.5,
O=c1c2ccccc2nc2n1C(CSCc1ccccc1)CS2 (stereo not drawn),,6.51 µM (active)
O=C(NCc1cccc(C(F)(F)F)c1)c1cccc(S(=O)(=O)N2CCN(Cc3ccccc3)CC2)c1,,18.4 µM (active)
CC(C)=CC(=O)Nc1nnc(-c2ccc(F)cc2)s1,-7.58,
Nc1ccccc1/C=N\N=C/c1ccccc1N,-7.67,
C=CCOc1cccc(C2C(C(=O)c3ccc(C)o3)=C(O)C(=O)N2CCCn2ccnc2)c1 (stereo not drawn),15.9,
CC(C)(C)OC(=O)N1CCC(c2c(C(=O)N3CCN(c4cccc(Cl)c4)CC3)cnn2-c2cccc(Cl)c2)CC1,,9.2 µM (active)
O=C(Cn1nnc(-c2ccccc2)n1)NCc1ccccc1,2.1,
Cc1ccc(NC(=O)CC(=O)Nc2ccc(C)cc2)cc1,1.48,
Cc1ccc(OC(=O)c2ccccc2C(=O)OCC(F)(F)C(F)F)cc1,-4.89,
CCn1cc(C(=O)NCC(=O)NC(C)(C)CO)c(=O)c2cc3c(cc21)OCO3,-9.68,
Cc1nc([N+](=O)[O-])c(NCCCO)n1Cc1ccccc1,2.67,
O=S(=O)(NCC1CC1)c1ccc(F)c(Cl)c1,28.1,
CCc1nc2c(OCC(=O)C(C)(C)C)cccn2c1N(C)C(=O)c1ccccc1F,-8.92,
Nn1c(SCC(=O)Nc2nccs2)nnc1-c1ccco1,-0.464,
CC[C@H]1OC(=O)[C@H](C)[C@@H](O[C@H]2C[C@@](C)(OC)[C@@H](O)[C@H](C)O2)[C@H](C)[C@@H](O[C@@H]2O[C@H](C)C[C@H](N(C)C)[C@H]2O)[C@](C)(O)C[C@@H](C)[C@@H]2N[C@@H](COCCOC)O[C@H]([C@H]2C)[C@]1(C)O,-12,
CCn1c(Cc2ccccc2)nnc1SCC(=O)Nc1ccccc1,-13,
C#Cc1ccc([C@@H]2C=C(C(=O)O)O[C@H](OCCCCO)C2)cc1,-15.9,
CCc1ccccc1NC(=O)c1cnn(-c2ccc(F)cc2)c1C1CCNCC1,-18.4,
Cc1ccc(CNC(=O)C2CCCN(S(C)(=O)=O)C2)cc1 (stereo not drawn),-9.73,
CNc1cc(-c2c(C)noc2C)ncn1,,14.6 µM (active)
O=C(CN1C(=O)C2C3C=CC(C3)C2C1=O)NCC1COc2ccccc2O1 (stereo not drawn),2.38,
CC1CCCCN1Cc1c(O)ccc2c(=O)c(-c3cccc(Cl)c3)c(C(F)(F)F)oc12 (stereo not drawn),-9.1,
O=C(NCc1ccccn1)[C@@H]1CCCN1C(=O)[C@@H]1CCCN1C(=O)c1ccccc1,-6.12,

SMILES,"activity change, negative = growth inhibition [%]",Potency
O=C1CCCC(O)=C1N=Nc1ccc2ncsc2c1,-12.3,
CN(C)c1ccc(C(CNS(=O)(=O)c2cc(F)ccc2F)N2CCOCC2)cc1 (stereo not drawn),5.48,
O=C1OCCN1C(=O)[C@H]1[C@H](c2ccccc2)C(c2ccc(F)cc2)=NN1c1ccccc1,-3.74,
Cc1cccc(C(=O)NCC(=O)OCC(=O)N2CC3(C)CC2CC(C)(C)C3)c1 (stereo not drawn),2.52,
O=[N+]([O-])c1cccc(C=NN=Cc2ccccc2O)c1,-0.122,
CC1CCc2c(c3ccccc3[nH]c2=O)O1 (stereo not drawn),1.73,
CCCS(=O)(=O)N1CCN=C1SCc1cccc(F)c1,-26.5,
CN(CCO)c1ccc(/C=N/Nc2nncc3ccccc23)cc1,,14.6 µM (active)
CCN(CC)CCn1c2c(c(SCC(=O)Nc3nc4ccccc4s3)nc1=O)CCCC2,-54.2,
O=C(NCc1ccco1)C(c1ccncc1)N(C(=O)Cn1nnc2ccccc21)c1ccccc1 (stereo not drawn),-4.11,
NC(=S)c1ccc(C(N)=S)o1,-1.35,
Cc1ccc(S(=O)(=O)NCC(C)NS(C)(=O)=O)cc1 (stereo not drawn),-8.89,
O=C(NCc1nnnn1-c1ccc(Cl)cc1)c1ccc2c(c1)OCO2,,inactive
Cc1cc(-c2ccnc(-n3ncc(C(=O)NC(C)(C)CO)c3C3CC3)n2)c(C)s1,,23.1 µM (active)
O=[N+]([O-])c1cccc(/C([O-])=C(/C(=S)Nc2ccccc2F)[n+]2ccccc2)c1,2.94,
O=C(/C=C/c1c(F)cccc1Cl)Nc1nn[nH]n1,1.45,
CCOC(=O)c1ccc(N2C(=O)CC(N(C)Cc3ccccc3)C2=O)cc1 (stereo not drawn),18.2,
S=C(Nc1cccnc1)Nc1ccccn1,-7.96,
O=C(COc1ccc2ccc(=O)oc2c1)NCC(O)c1ccccc1 (stereo not drawn),17.9,
O=S(=O)(NCCS(=O)(=O)N1CCN(c2ccccc2)CC1)c1ccc(Cl)cc1,-19.2,
COCCCNC(=S)NNC(=O)C(O)(c1ccccc1)c1ccccc1,-6.89,
NC(c1csc(NC(=O)Nc2cccc(C(F)(F)F)c2)n1)C1CCCCC1 (stereo not drawn),,20.6 µM (active)
NCCCC[C@@H]1NC(=O)[C@H](CCC(=O)O)NC(=O)c2cc([N+](=O)[O-])cc(I)c2NCC[C@@H](C(N)=O)NC1=O,-1.72,
CC(OC(=O)CCC(=O)c1ccccc1)C(=O)Nc1ccc(F)cc1 (stereo not drawn),-20.1,
CCOC(=O)[C@@H]1[C@H]2COc3cc(OC)ccc3[C@H]2N2C(=O)N(c3ccc(F)cc3)C(=O)[C@]12C,-18.1,
COc1ccccc1N=C(C)C1=C(O)COC1=O,11.5,

SMILES,"activity change, negative = growth inhibition [%]",Potency
COc1ccc([N+](=O)[O-])cc1NC(=O)c1ccc(N(Cc2ccccc2C)S(C)(=O)=O)cc1,-29.8,
NC(=O)C1CCCN(CC(=O)N2CCN(c3ccccc3)CC2)C1 (stereo not drawn),-12.2,
O=C(CN1C(=O)/C(=C\c2ccc(C(F)(F)F)cc2)Sc2ccccc21)NCc1ccco1,,13 µM (active)
CCc1ccccc1OCCSc1nc(-c2cccs2)nc2cc(=O)[nH]n12,-27.3,
O=C(NCc1ccncc1)c1ccc(NS(=O)(=O)c2cccc([N+](=O)[O-])c2)cc1,-6.11,
CCc1ccc(C(=O)OCC(=O)Nc2cccc(S(=O)(=O)NC3=NCCCCC3)c2)cc1,-16.1,
O=C(Nc1nncs1)c1ccccc1NS(=O)(=O)c1cccs1,-5,
COc1ccc(C(N)c2csc(NC(=O)Nc3cccc(C(F)(F)F)c3)n2)cc1 (stereo not drawn),,13 µM (active)
Cc1cccc(NS(=O)(=O)c2ccc([N+](=O)[O-])cc2)n1,-3.46,
CCc1ccc(OC2(C)CCN(CCOc3ccc(C)cc3)C2)cc1 (stereo not drawn),-28.4,
O=S(=O)(NCCc1ccccc1)c1ccccc1,-22.6,
CCCCCCCNc1ccc(/C=C/c2ccnc3ccccc23)cc1,,10 µM (active)
Cc1ccc(-c2cc(C(=O)N3CCc4ccccc4C3)no2)cc1,21.4,
O=C(O)c1ccc(COc2c(F)c(F)cc(F)c2F)o1,18.8,
COc1ccc(CC(N)c2csc(NC(=O)Nc3ccc(C(C)C)cc3)n2)cc1 (stereo not drawn),,6.51 µM (active)
CC(C)CNC(=S)NNC(=O)c1nn(C)cc1Cl,-16.3,
O=C(O)c1ccccc1-c1cccc2nncn12,-7.8,
Cc1ccc(C(c2sc3nc(C)nn3c2O)N2CCN(c3ccccc3)CC2)cc1 (stereo not drawn),-13.8,
COc1cc(C(=O)OCC(=O)NC23CC4CC(CC(C4)C2)C3)cc(OC)c1OC,,18.4 µM (active)
Cn1cccc1-c1nc2ccccc2n1C,6.86,
COc1ccc(/C=C2\CCc3ccccc3C2=O)c(OC)c1OC,,20.6 µM (active)
Cc1cccc(OCC(=O)NCCNC(=O)c2cccnc2)c1,8.85,
CC1(C)c2[nH]c3ccccc3c2C[C@H]2C(=O)N(N)CC(=O)N21,-2.67,
COc1ccc(Nc2ncc3c(n2)CCN(C(=O)OC(C)(C)C)C3)cc1,,20.6 µM (active)
COc1cccc(CNC(=O)c2n[nH]c3ccccc23)c1,,16.4 µM (active)
